# Assay outcomes deposited in PubChem by Center for Chemical Genomics, University of Michigan.
# Only a selection was taken, and hits are over-represented in it overall.
# Dicer processing – inhibitors of Dicer pre-microRNA processing, primary screen, biochemical, cat-ELCCA, chemiluminescence; cat-ELCCA pre-miR-21 Dicer processing; stronger effect = higher value; AID 1347074, 2019; Endoribonuclease Dicer (Homo sapiens), Q9UPY3; actives 6% (n = 47,000); z-score at 25 µM; in the data active means z-score above about 3, passing the limit was not always enough;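 further: plate controls were vehicle for no effect and no enzyme for full effect; higher signal means more uncleaved substrate so more Dicer inhibition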
# Target sequence (Q9UPY3 whole entry, looked up): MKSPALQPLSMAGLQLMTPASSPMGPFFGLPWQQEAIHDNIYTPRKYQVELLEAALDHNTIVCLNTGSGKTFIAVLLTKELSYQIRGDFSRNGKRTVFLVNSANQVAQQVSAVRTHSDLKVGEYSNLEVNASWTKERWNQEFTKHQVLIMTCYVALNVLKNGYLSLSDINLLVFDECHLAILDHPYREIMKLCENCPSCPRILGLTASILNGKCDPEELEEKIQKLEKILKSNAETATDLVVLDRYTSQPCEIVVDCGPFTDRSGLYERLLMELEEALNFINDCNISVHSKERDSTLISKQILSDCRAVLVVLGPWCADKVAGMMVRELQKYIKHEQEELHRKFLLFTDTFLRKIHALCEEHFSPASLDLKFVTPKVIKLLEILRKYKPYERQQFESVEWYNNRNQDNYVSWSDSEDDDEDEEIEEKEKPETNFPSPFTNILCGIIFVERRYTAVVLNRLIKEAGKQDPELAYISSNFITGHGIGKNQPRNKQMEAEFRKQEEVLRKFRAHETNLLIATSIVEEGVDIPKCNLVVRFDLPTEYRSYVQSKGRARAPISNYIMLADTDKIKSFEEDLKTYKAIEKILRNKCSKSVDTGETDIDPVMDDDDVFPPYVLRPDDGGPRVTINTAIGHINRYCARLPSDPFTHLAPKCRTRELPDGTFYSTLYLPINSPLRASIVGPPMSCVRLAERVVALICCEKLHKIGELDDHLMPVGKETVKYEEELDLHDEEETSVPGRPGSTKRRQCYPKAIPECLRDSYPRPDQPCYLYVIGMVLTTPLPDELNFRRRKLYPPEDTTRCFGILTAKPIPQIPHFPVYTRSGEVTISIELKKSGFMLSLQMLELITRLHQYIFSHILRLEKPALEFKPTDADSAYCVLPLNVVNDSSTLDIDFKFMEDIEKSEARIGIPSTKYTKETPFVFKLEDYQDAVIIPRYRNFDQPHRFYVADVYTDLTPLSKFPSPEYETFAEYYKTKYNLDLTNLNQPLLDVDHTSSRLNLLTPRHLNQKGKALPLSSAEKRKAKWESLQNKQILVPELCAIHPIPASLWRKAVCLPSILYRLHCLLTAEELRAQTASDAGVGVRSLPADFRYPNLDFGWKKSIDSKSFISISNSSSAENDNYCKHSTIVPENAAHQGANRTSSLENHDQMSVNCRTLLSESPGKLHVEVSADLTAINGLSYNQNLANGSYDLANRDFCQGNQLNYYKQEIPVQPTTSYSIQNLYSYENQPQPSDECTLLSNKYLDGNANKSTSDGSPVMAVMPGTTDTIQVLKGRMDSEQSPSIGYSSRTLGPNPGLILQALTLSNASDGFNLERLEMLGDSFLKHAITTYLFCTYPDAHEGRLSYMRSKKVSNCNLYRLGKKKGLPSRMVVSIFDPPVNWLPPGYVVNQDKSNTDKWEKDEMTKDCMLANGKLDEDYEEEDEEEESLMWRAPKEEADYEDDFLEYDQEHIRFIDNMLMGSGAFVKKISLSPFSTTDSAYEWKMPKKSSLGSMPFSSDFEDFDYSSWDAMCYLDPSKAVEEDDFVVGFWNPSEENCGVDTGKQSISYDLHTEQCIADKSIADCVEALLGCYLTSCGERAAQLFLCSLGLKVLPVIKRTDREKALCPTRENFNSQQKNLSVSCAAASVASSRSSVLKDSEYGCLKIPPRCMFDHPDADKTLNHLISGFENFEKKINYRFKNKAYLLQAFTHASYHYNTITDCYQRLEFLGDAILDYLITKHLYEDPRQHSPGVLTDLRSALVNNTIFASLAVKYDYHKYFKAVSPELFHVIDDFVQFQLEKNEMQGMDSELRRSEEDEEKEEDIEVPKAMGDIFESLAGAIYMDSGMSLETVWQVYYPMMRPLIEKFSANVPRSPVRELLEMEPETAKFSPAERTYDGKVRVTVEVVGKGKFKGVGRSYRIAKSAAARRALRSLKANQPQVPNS
# Numbers without * were called inactive.
SMILES,Dicer processing
COc1ccc(OC(=O)c2c(C)nn(-c3ccccc3)c2C)cc1,0.4
CCSC1=C(C#N)C(c2ccc(Cl)cc2)C(C(=O)OC)C(=O)N1 (centres undefined),1.1
COC(=O)c1cc(C#N)c(SCC(=O)C(C)(C)C)nc1C(OC)OC,0.06
O=C(NCC1CCCO1)C1Sc2nnc(-c3ccccc3)n2NC1c1ccc(Cl)cc1 (centres undefined),1.7
CC(=O)NNC(=O)C(C)n1nnc(-c2cc(C(F)(F)F)cc(C(F)(F)F)c2)n1 (centres undefined),-0.56
Cn1c(-c2ccc(Cl)cc2)cnc1NCc1ccccc1F,3.2*
COc1ccc(-c2noc(-c3cccs3)n2)cc1,3.9*
O=C(CSc1nc2ccccc2s1)Nc1ncccn1,-0.82
CCOC(=O)c1c(C)oc2ccc(NS(=O)(=O)c3cccs3)cc12,-0.75
COc1ccc(Oc2c(C)oc3cc(OC(=O)N4CCOCC4)ccc3c2=O)cc1,0.19
O=C(CC1(O)C(=O)N(Cc2ccc(Cl)cc2)c2ccccc21)c1cccs1 (centres undefined),0.52
Nc1ccc2nc(-c3cccnc3)[nH]c2c1,0.6
Cn1c(=O)c(-c2nc(C(C)(C)C)cs2)cn(-c2ccccc2)c1=O,0.12
C=CCSc1ncc(-c2ccc(Cl)cc2)n1C,1.7
COc1ccc(-c2nc(C#N)c(NCc3ccco3)o2)cc1,-1.1
Cc1cc(F)ccc1S(=O)(=O)N(C(=O)c1ccncc1)c1ccc2oc(=O)sc2c1,6.5*
Cc1ccc(-c2nc(-c3ccncc3)n[nH]2)c([N+](=O)[O-])c1,-0.9
c1ccc2c(c1)[nH]c1nc(SCCN3CCCCC3)nnc12,1
COc1cc2c(cc1OC)C(/C=C1\SC(C(=O)c3cccs3)=NN1c1ccc(C)cc1)=NCC2,0.72
CSc1nnc(SCC(=O)c2ccc3c(c2)OCCO3)s1,1.9
Cc1csc2ncnc(Sc3ccc(Cl)cc3)c12,-1.3
COc1ccc(CN2CCN(Cc3ccc4c(c3)OCO4)CC2)c2ccccc12,-0.76
CC(C)C(NC(=O)C(C)N(c1ccccc1)S(C)(=O)=O)C(C)C (centres undefined),0.59
COc1cccc(CN2CCN(Cc3c[nH]c4ccccc34)CC2)c1OC,3.4*
O=C(O)CC(C(=O)O)c1c[nH]c2ccccc12 (centres undefined),0.21
SMILES,Dicer processing
CNc1nc2c(N)ncnc2n1[C@H]1O[C@@H](CO)[C@H](O)[C@@H]1O,-0.07
COC(=O)c1ccc(C2Oc3c(OC)cccc3C3CC(c4cccs4)=NN32)cc1 (centres undefined),-1.6
Cc1cc(Sc2nnc(/N=C/N(C)C)s2)c2ccccc2n1,-1.5
O=C(CSc1nnc(SCC2CC2)s1)N1CCC(C(F)(F)F)CC1,-0.52
Cc1ccc(-c2nnc3c4ccccc4c(C)nn23)cc1S(=O)(=O)N(C)C1CCCCC1,0.96
O=C(Oc1c(-c2ccccc2)c(=O)n2c3c(cccc13)CC2)c1ccccc1,-2
COC(=O)C(C)(C)S(=O)(=O)c1ccc(C(F)(F)F)cn1,-0.28
COC(=O)/C(=C\Nc1ccc(Sc2ccc(Cl)cc2)nc1)NC(=O)c1ccccc1,-0.21
C=CCN1/C(=C/c2cc[n+](CC)cc2)Sc2ccccc21,-0.74
CCOC(=O)c1c(C)n(-c2ccccc2OC)c2c1cc(O)c1ccccc12,1.6
CC(=O)Oc1c(-c2ccccc2)c(=O)n2c3c(cccc13)CC2,2.6
C=CCN(CC=C)C(=S)NC(=O)c1ccccc1,1.2
O=C(O)CCc1nc2ccc(C(=O)O)cc2[nH]1,3.7*
CCCCc1ccc(NC(=O)Nc2cc(C)nn2C)cc1,-2
O=C(CSc1nnnn1-c1ccccc1)c1ccccc1,0.17
CCSc1sc(C(=O)OC)c2c1/C(=N/O)CC(C)(C)C2,2.5
COc1cc(C2Nc3ccccc3NC3=C2C(=O)CC(c2cccs2)C3)cc(Br)c1O (centres undefined),4.6*
COc1ccc2c(=O)c(Oc3ccccc3Br)coc2c1,4.7*
C=C1SC(Nc2cc(OC)cc(OC)c2)=NC1(C)C,15*
O=C(O)CCCNc1nc(Cl)nc(N2CCOCC2)n1,4.7*
Cc1nc(NC2=NCN(Cc3ccco3)CN2)nc2ccccc12,-0.78
Cc1nc2ccc(Br)cc2c(=O)o1,-0.27
O=C(Cn1c(-c2cncs2)nc2ccccc21)Nc1ccccc1Cl,0.04
CCOC(=O)C(C)Oc1ccc2c(C)cc(=O)oc2c1 (centres undefined),1.3
O=C(NC1CCCCC1)c1cnn2c(C(F)F)cc(-c3ccccc3)nc12,-0.3
SMILES,Dicer processing
O=C(NC(=S)NN1CCCCC1)c1csc([N+](=O)[O-])c1,2.2
N#CC1=C(SCC(=O)Nc2ccc(Cl)cc2)NC(=O)CC1c1cccs1 (centres undefined),-2.8
Cc1ccc(S(=O)(=O)Nc2nc3n(n2)C(c2ccccc2)C=C(c2ccccc2)N3)cc1 (centres undefined),-0.53
O=C(Nc1nc2n(n1)C(c1ccc(Cl)cc1)C=C(c1ccccc1)N2)c1cccs1 (centres undefined),1.6
Cn1c(=O)[nH]c(=O)c2c1nc(NCCCO)n2CCO,-0.15
Cc1ccc(CNCCN2CCOCC2)s1,-1.3
Cc1ccc(S(=O)(=O)N2CCC(CC3CCN(S(=O)(=O)c4ccc(C)cc4)CC3)CC2)cc1,1.5
CC(C)Cc1ccc([C@H](C)C(=O)O)cc1,19
C=CCN1C(C(=O)c2ccccc2)=C(OC(C)=O)c2ccccc2S1(=O)=O,-0.22
Cc1[nH]c2ccccc2c1C(=O)CSc1nnc(C2CCCCC2)n1C,1.4
COc1ccc(C(=O)Cn2c(=O)oc3ccc(C)cc32)cc1,-2
COC(=O)c1c(NC(=O)Nc2cccc(Cl)c2)sc2c1CCCC2,3.4*
O=S(=O)(c1ccc(Br)cc1)N1CCN(C/C=C/c2ccccc2)CC1,-0.37
CCc1cccc(CC)c1NC(=S)NN,3.1*
O=C(c1ccco1)N1CCN(C(=O)C2CC(c3cccc(Br)c3)=NO2)CC1 (centres undefined),-0.43
CC(=O)c1ccccc1C(=O)c1ccc(Cl)cc1,59*
O=C(Nc1c(-c2ccccc2)nc2ccc(Cl)cn12)c1ccco1,1.3
COc1ccc(C(=O)Nc2ccccc2Sc2nc3ccc(Cl)cc3s2)cc1,-1.6
CCCN1C(=O)C2(/C(=C(/O)c3ccc(Cl)cc3)C(=O)C(=O)N2CCCN(C)C)c2ccccc21 (centres undefined),-2.9
COc1ccc(NC2=CC(=O)CC(C)(C)C2)c(OC)c1,-1.6
Cc1cc(C)n2c(SC3CCCCC3NS(=O)(=O)c3ccccc3)nnc2n1 (centres undefined),0
CS(=O)(=NS(=O)(=O)c1cc(S(=O)(=O)c2ccccc2)cs1)c1ccc(Cl)cc1 (centres undefined),0.73
COc1ccccc1NS(=O)(=O)c1sc2ccc(Cl)cc2c1C,3.3*
Cc1nn(C)c(C(=O)Nc2ccccc2Cl)c1[N+](=O)[O-],-1.3
O=C1C=C(NCc2ccc3c(c2)OCO3)CC(c2ccccc2)C1 (centres undefined),0.52
SMILES,Dicer processing
Cc1ccc(-c2nn(C)c(=O)c3ccccc23)cc1S(=O)(=O)N1CCOCC1,-4.8
Cc1ccc2ccc(C(Nc3ccccn3)c3ccc(Br)cc3)c(O)c2n1 (centres undefined),5.7*
CSc1c(C#N)c(-c2cccs2)nn1CC(=O)N/N=C/c1cccs1,2.1
CC(C)(C)c1cc(C(=O)Oc2cncc(Cl)c2)cc(C(=O)Oc2cncc(Cl)c2)c1,36*
CCOC(=O)NC1CS(=O)(=O)CC1NCC(=O)O (centres undefined),-0.23
CNC(=S)NNC(=O)CN1C(=O)CSc2ccc(C(F)(F)F)cc21,-0.71
CSc1ccc(CN2CCN(S(C)(=O)=O)CC2)cc1,3.1*
Cc1cc(=O)[nH]c(SCC(N)=O)n1,4.6*
COc1ccc(C2CC(c3cc(Cl)ccc3O)=NN2)cc1OC (centres undefined),4.4*
CN1C(C)(C)CCCC1(C)C,0.87
Cc1cc(C)cc(NC(=O)Nc2cc(C(C)(C)C)nn2C)c1,-1.1
Cc1ccc(C=C2C(=O)OC(C)(C)OC2=O)s1,0
